Results taken from the OligoGym collection.

Target: TRIM2
Experiment: pooled miR-30 sensor sort-seq; sequence = guide strand
Details: shRNA
Note: reference of the scale not given here.

| Sequence | sensor-assay potency score (higher = more potent) |
| --- | --- |
| TTGAATCCACTGCTACACCTGT | -0.182 |
| TTTCCAGTGCTGTACATGCTTG | -1.12 |
| TTTTTGTCTTAAATTTCCCATC | -1.5 |
| ATCACTTTCAGCTTAAACGGGC | -0.591 |
| TTAATTGAAAGTTTCATTGTAG | 0.799 |
| TTTCATTGTAGACTAAAGCATC | -0.921 |
| TTCCATTTGTAGATGCAGCTAC | 0.668 |
| TATTGCTATTTACAGCTGCAAA | -1.54 |
| TTCCATTTGAATCCACTGCTAC | -0.305 |
| TTGTCTTAAATTTCCCATCGGA | 0.291 |
| TAGAGTCTCAGAGACAGGGTAA | -0.389 |
| TAAAATTCCATCACATTCCCAT | 0.363 |

Target: TRIM38
Experiment: as above
Details: shRNA

| Sequence | sensor-assay potency score (higher = more potent) |
| --- | --- |
| TTCACATCGAAGTAAAGCTTGG | -0.536 |
| TCTGTCTTCAAGTTGCTTCAGT | 0.253 |
| TACGTCTTCAACAAGAGCTGTG | -0.0393 |
| TATAAAAGGATACAACTCCGGC | -0.57 |
| TTTCCATTTAGTTATTCGCATT | -1.66 |
| TTAACATTTTCTTCACATCGAA | -0.794 |
| TTCTTGATCCGTCTCTTTGAGG | -1.24 |
| TTTTGTCACAGCTTTCTGGAGC | -0.543 |
| TTTCTTTTTGCACAGCCTGAGG | -1.54 |
| TAACATTTTCTTCACATCGAAG | -1.18 |
